Assay [1] is described as follows: small molecules captured by biotinylated probe aFSTL3 – biochemical, small-molecule microarray, fluorescence 635/667, stem cell growth factor project, primary screen (AID 1064).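 Note: measures binding of the biotinylated anti-FSTL3 antibody to printed compounds.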 To be noted: higher = more signal.
The nature of assay [2]: binders from COS7 lysate, DM2A8 probe, primary screen, torsin A project, cell lysate, small-molecule microarray, fluorescence 635/667 (AID 1065). The conditions noted are these: higher = more signal, COS7 lysate expressing mutant human TOR1A.
Assay [3] is described as follows: small molecules captured by biotinylated probe aFGF2 – biochemical, small-molecule microarray, fluorescence 635/667, stem cell growth factor project, primary screen (AID 1067).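 Note: measures binding of biotinylated aFGF2 protein to printed compounds on slides; z-score merges feature fluorescence and signal-to-noise across triplicate slides.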 The conditions noted are these: higher = more signal.
The nature of assay [4]: small molecules captured by biotinylated probe aFGF10 – biochemical, small-molecule microarray, fluorescence 635/667, stem cell growth factor project, primary screen (AID 1071).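 Note: score merges 667 nm spot intensity and signal to noise from triplicate slides.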 To be noted: higher = more signal.
In assay [5] the target is Neurogenic locus notch homolog protein 2 (Homo sapiens) (UniProt Q04721). Put plainly: small molecules binding Notch2 protein – biochemical, small-molecule microarray, 635 nm fluorescence, stem cell growth factors, primary screen (AID 1073). To be noted: higher = more signal.
In assay [6] the target is Pro-neuregulin-1, membrane-bound isoform (Homo sapiens) (UniProt Q02297). Put plainly: small molecules binding neuregulin-1 protein – biochemical, small-molecule microarray, fluorescence 635/667, psychiatric disease protein project, primary screen (AID 1075).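 Note: score combines 667 nm spot fluorescence with signal to noise.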 To be noted: NRG1 binding, 635 nm fluorescence, higher = more signal.
The test system of assay [7] is Neuregulin-1 EGF-like domain. Description: small molecules binding NRG1 EGF domain – biochemical, small-molecule microarray, 635 nm fluorescence, primary screen (AID 1081).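 Note: binding of the protein to compounds printed on small-molecule microarray slides.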 To be noted: higher = more signal.
Assay [8] can be described thus: FRG1 expression reporter modulators in myotubes – cell-based, C2C12 myotubes, firefly/Renilla luciferase, luminescence, FRG1 inhibition for FSHD, primary screen (AID 1084). To be noted: FRG1 promoter luciferase, higher = more signal, called active from +8 up or from −8 down.
Assay [9] in a line: small molecules captured by biotinylated probe aFST – biochemical, small-molecule microarray, fluorescence 635/667, stem cell growth factor project, primary screen (AID 1086).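 Note: score merges 667 nm fluorescence with signal-to-noise of each printed compound spot.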 The conditions noted are these: higher = more signal.
Assay [10] is described as follows: binders of probe aHhip on microarray, primary screen, stem cell growth factor project, biochemical, small-molecule microarray, fluorescence 635/667 (AID 1087).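 Note: score merges spot fluorescence at 667nm with spot signal to noise ratio.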 The conditions noted are these: higher = more signal.

Active and inactive are the calls of the source.

Neurogenic locus notch homolog protein 2 (Homo sapiens), sequence (Q04721 whole entry, looked up, canonical isoform): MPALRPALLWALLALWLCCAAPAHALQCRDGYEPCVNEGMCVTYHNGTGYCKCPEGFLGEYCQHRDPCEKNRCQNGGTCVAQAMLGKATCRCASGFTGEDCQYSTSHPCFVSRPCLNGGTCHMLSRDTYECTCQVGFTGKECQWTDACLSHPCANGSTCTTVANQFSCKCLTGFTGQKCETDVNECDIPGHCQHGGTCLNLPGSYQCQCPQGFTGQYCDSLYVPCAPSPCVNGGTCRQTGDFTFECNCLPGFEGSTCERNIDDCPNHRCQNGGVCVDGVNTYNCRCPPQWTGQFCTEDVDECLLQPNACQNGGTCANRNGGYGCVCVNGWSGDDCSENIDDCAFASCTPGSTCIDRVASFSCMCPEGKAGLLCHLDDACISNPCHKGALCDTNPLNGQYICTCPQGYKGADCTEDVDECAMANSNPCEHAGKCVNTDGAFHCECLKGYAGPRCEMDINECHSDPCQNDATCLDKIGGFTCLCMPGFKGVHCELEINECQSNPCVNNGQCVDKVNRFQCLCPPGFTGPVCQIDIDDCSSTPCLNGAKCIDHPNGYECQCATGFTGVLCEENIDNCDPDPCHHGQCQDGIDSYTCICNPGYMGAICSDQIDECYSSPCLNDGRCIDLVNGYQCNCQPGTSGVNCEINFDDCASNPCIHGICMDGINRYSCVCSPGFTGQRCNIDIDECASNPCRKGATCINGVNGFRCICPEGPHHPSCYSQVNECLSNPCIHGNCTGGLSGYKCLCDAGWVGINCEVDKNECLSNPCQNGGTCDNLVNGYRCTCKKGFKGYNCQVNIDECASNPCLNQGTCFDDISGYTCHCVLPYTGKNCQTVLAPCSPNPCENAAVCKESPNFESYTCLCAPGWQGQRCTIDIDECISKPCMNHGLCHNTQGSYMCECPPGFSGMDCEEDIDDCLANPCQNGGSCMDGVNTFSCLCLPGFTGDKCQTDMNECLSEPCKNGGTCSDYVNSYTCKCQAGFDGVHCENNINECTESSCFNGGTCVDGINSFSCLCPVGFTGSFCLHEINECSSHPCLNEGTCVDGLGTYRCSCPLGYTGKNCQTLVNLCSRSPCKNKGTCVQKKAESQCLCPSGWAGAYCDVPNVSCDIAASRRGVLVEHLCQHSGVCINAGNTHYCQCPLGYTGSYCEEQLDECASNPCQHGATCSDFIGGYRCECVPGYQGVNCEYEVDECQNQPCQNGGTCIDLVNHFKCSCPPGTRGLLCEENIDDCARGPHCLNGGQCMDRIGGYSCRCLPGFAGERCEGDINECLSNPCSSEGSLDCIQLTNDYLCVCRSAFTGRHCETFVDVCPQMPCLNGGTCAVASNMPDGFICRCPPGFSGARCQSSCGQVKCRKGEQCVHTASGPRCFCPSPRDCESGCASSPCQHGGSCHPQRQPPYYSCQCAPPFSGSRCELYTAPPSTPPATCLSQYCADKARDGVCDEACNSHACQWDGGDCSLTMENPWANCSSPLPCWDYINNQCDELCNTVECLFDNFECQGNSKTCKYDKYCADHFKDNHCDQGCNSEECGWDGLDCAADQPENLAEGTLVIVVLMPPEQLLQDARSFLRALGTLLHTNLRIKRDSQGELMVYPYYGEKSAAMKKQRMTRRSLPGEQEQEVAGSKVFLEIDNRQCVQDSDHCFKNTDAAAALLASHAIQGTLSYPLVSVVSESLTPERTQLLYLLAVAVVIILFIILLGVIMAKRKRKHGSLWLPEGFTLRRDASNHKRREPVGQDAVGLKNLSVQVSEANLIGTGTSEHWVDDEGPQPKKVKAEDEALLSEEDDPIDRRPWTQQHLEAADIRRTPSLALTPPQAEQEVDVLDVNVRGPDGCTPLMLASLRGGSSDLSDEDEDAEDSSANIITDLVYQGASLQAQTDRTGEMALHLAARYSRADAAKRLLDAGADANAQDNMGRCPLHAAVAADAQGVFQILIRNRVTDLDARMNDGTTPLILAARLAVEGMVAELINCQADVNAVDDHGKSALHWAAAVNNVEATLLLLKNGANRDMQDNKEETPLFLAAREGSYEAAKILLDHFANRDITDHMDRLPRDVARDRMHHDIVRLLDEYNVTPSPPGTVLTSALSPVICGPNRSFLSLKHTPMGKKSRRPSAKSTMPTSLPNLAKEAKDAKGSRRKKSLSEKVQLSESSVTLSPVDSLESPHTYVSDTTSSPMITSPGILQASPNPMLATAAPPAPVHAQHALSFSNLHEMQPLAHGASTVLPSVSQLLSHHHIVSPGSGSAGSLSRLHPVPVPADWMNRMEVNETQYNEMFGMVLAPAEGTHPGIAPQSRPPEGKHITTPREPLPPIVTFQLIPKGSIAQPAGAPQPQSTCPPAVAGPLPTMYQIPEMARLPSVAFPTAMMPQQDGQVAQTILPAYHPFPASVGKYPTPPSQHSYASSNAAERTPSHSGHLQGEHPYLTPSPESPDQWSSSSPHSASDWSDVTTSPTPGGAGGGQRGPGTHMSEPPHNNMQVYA
Pro-neuregulin-1, membrane-bound isoform (Homo sapiens), sequence (Q02297 whole entry, looked up, the tested form may be a part, canonical isoform): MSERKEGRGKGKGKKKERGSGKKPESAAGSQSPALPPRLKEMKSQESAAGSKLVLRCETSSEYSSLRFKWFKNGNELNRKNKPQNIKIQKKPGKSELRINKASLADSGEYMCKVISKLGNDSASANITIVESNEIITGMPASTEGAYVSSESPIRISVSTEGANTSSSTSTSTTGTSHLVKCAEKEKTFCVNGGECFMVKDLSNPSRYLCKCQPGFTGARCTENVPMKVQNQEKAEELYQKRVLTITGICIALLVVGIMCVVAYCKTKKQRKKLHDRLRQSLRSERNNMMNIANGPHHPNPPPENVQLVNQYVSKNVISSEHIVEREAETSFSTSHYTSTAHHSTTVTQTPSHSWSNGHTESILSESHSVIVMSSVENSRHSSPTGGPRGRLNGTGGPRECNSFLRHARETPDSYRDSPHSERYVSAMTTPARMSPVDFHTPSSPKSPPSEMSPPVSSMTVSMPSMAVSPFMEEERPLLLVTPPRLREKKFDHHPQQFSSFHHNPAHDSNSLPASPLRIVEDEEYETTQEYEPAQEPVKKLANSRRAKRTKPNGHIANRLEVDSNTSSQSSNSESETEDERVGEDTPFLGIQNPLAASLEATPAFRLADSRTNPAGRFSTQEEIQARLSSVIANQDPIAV

On to `CC(C)CN1C(=O)[C@@]2(Cc3ccccc31)c1ccccc1C(=O)N(C1CCCCC1)[C@H]2c1ccc(CO)cc1`, for which the composite z-score in [1] was 0.523; in [2] it was -0.21; in assay [3], -0.172; in [4], -0.538; in assay [5] it was -1.08; in [6], -0.388. Also, the values for the composite z-score in assay [7], in [9] and in [10] were -0.0501, -0.382 and -0.226, respectively. Also, the z-score in assay [8] is 0.172 (inactive).
As to `COCCOC(=O)N1C(=O)[C@@]2(c3ccccc31)[C@H](C(=O)N1CCc3cc(OC)c(OC)cc3C1)[C@H]1C(=O)O[C@H](c3ccccc3)[C@H](c3ccccc3)N1[C@@H]2c1ccccc1OCCO`, the composite z-score was 0.221 in assay [1]; 0.409 in assay [2]; -0.0009 in assay [3]; 0.66 in assay [4]; 0.809 in [5]; 0.607 in [6]. For the same molecule, the composite z-score in assay [7] turned out to be 1.04; in assay [9], 0.481; in [10] it was 0.251. Moreover, the z-score in assay [8] is -0.381 (inactive).
`CC(C)N1CC=CC23O[C@@H]4/C=C\CCCOC(=O)C4[C@H]2C(=O)N(CCO)[C@@H]3C1=O` (stereo not given in full): the composite z-score is -0.0118 in assay [1]; -0.158 in assay [2]; -0.156 in assay [3]; -0.958 in assay [4]; -0.933 in assay [5]; 2.16 in assay [6]. The figures for the composite z-score in [7], in assay [9] and in assay [10] were 1.12, -0.219 and -0.257, respectively. Further, the z-score in [8] is -0.469 (inactive).
Consider `CC(C)NC(=O)[C@@]1(Cc2ccccc2I)c2ccccc2C(=O)N(C2CCCCC2)[C@H]1c1ccc(CO)cc1`, for which the composite z-score was -0.107 in [1]; 0.072 in [2]; 0.0402 in assay [3]; 0.87 in [4]; 1.18 in assay [5]; 1.86 in assay [6]. Also, the composite z-score in assay [7] amounted to 1.38; in assay [9], 1.38; in [10], 0.0505. Further, the z-score in [8] is -2.62 (inactive).
Take `CCN1C(C)=C(C(=O)OC)[C@@H](c2ccccc2)N2C(=O)[C@@]3(C(=O)OC)O[C@@]12[C@@H]1C(=O)N(c2ccccc2)C(=O)[C@@H]13`: the composite z-score in [1] was -0.418; in assay [2], 0.833; in [3], -0.0924; in assay [4], 0.877; in assay [5], 1.14; in assay [6], 0.75. Also, the composite z-score in [7] amounted to 0.892; in assay [9], 0.585; in assay [10] it was 0.122. The z-score in [8] is -0.909 (inactive).
In the case of `C=CC[C@]1(C(=O)O)N=C(c2ccc(OCCCO)cc2)O[C@H]1c1ccccc1N=[N+]=[N-]`, the composite z-score in assay [1] is 1.17; in assay [2], -0.258; in [3] it was -0.101; in assay [4], 0.427; in [5], -0.16; in assay [6] it was 0.215. Further, the composite z-score in [7] is 0.686; in [9], 0.489; in assay [10] it was -0.403. The z-score in [8] is 4.6 (inactive).
For `C=CCC(OC(C)=O)[C@@H]1[C@@H](N(Cc2ccc(-c3cccc(C(F)(F)F)c3)o2)C(=O)Cc2ccc(F)cc2)c2cc(OCCCO)ccc2N1C(=O)c1ccc(-c2ccccc2)cc1` (stereo not given in full), the composite z-score in assay [1] is 0.142; in assay [2], -0.0983; in assay [3] it was -0.129; in [4], -0.556; in assay [5], -0.606; in assay [6], -0.0704. The composite z-score in [7] was -0.387; in assay [9] it was 0.0417; in assay [10] it was -0.236. Moreover, the z-score in assay [8] was -0.245 (inactive).
In the case of `CC/C=C/C(=O)N(C[C@@H]1CCCO1)[C@@H]1CC(C(=O)NCCO)=C[C@H](Oc2c(I)cc(CO)cc2OC)[C@H]1O`, the composite z-score is -0.329 in assay [1]; 0.51 in assay [2]; -0.22 in [3]; 0.629 in assay [4]; 0.347 in assay [5]; 0.06 in assay [6]. In addition, the results for the composite z-score in assay [7], in [9] and in assay [10] were 0.366, -0.176 and -0.0994, respectively. For the same molecule, the z-score in assay [8] was -1.24 (inactive).
For the molecule `C=CC[C@@]1(C(=O)N2CCOCC2)N=C(c2ccc(OCCCO)cc2)O[C@@H]1c1ccccc1`, the composite z-score was -0.487 in assay [1]; 1.2 in assay [2]; -0.117 in [3]; 0.351 in assay [4]; 0.369 in assay [5]; 1.12 in assay [6]. For the same molecule, the composite z-score in assay [7] is 1.08; in assay [9] it was -0.298; in assay [10], -0.712. The z-score in assay [8] is -1.36 (inactive).
Take `CO[C@H]1O[C@H](CO)[C@@H](OC(=O)Nc2ccc(Oc3ccccc3)cc2)[C@H](OC(=O)Nc2ccccc2-c2ccccc2)[C@H]1OC(=O)Nc1ccccc1-c1ccccc1`: the composite z-score in assay [1] was -0.448; in [2], 0.44; in assay [3], 0.104; in [4] it was 1.04; in assay [5], 1.51; in [6], 1.52. Also, the composite z-score in assay [7] is 1.35; in assay [9], 0.33; in assay [10] it was -0.0672. Moreover, in assay [8], the z-score was -0.441 (inactive).
For the molecule `COCCOC(=O)N1C(=O)[C@@]2(c3cc(C#CCCO)ccc31)[C@H](C(=O)N1CCCCCCC1)[C@H]1C(=O)O[C@H](c3ccccc3)[C@H](c3ccccc3)N1[C@@H]2c1ccc(O)cc1`, the composite z-score in assay [1] came to 2.61; in assay [2] it was 1.22; in assay [3], 0.188; in assay [4] it was 0.514; in [5], 1.15; in [6] it was 1.17. The composite z-score came out at 1.13 in assay [7], 2.25 in [9] and 0.497 in assay [10]. The z-score in [8] is -2.05 (inactive).
For `C=CC[C@@]1(C(=O)NCC(O)CO)N=C(c2ccc(OCCCO)cc2)O[C@@H]1c1ccccc1CN=[N+]=[N-]` (stereo not given in full), the composite z-score was 0.325 in assay [1]; 0.674 in [2]; -0.11 in assay [3]; -0.355 in assay [4]; 0.13 in [5]; 1.79 in assay [6]. Also, the results for the composite z-score in assay [7], in assay [9] and in assay [10] were 1.23, 0.966 and -0.236, respectively. Also, in assay [8], the z-score is -2.68 (inactive).
Take `C#C[C@H](O[Si](C#Cc1ccccc1)(C(C)C)C(C)C)c1ccccc1`: the composite z-score is -0.16 in assay [1]; -0.232 in assay [2]; -0.0956 in assay [3]; 0.125 in [4]; -0.677 in assay [5]; -0.328 in [6]. Moreover, the composite z-score in assay [7] is -0.305; in assay [9], -0.649; in assay [10], -0.233. For the same molecule, in assay [8], the z-score was 1.15 (inactive).
With `O=C(NCC(O)CO)[C@]1(Cc2ccccc2)N=C(c2ccc(OCCCO)cc2)O[C@@H]1c1ccccc1` (stereo not given in full), the composite z-score is 1.09 in assay [1]; 2.15 in assay [2]; -0.104 in assay [3]; -0.512 in [4]; 0.271 in assay [5]; 0.951 in assay [6]. The figures for the composite z-score in [7], in assay [9] and in assay [10] were 0.868, 0.864 and 0.189, respectively. Moreover, in assay [8], the z-score was -1.63 (inactive).
Regarding `O=[N+]([O-])c1ccc(C[n+]2ccc3ccc(O)cc3c2)o1`, the composite z-score was -0.493 in [1]; 0.449 in [2]; -0.146 in assay [3]; 0.169 in [4]; 0.37 in assay [5]; 1.49 in [6]. In addition, the composite z-score in assay [7] was 1.11; in assay [9], 0.147; in assay [10] it was -0.411. Also, the z-score in [8] was 0.468 (inactive).
With `COc1cc(CO)cc(I)c1O[C@H]1C=C(C(=O)NCCO)C[C@@H](N(CC2CCCCC2)C(=O)c2cc3ccccc3oc2=O)[C@@H]1O`, the composite z-score in assay [1] is -0.336; in assay [2], -0.0516; in assay [3], -0.0513; in [4], 0.233; in [5], 0.363; in assay [6], 0.0577. Moreover, the values for the composite z-score in assay [7], in assay [9] and in [10] were 0.377, -0.52 and 0.0722, respectively. Further, the z-score in assay [8] was -1.48 (inactive).

For the origin of these results see PubChem BioAssay.
